Data on 57 molecules can be found in PubChem BioAssay AID652154 (Broad Institute, 2013).

Screen size: about 360,000 compounds; about 4,200 (1.2%) were called active. This is one part of a sample in which actives are shown more often than they occur. A number with no mark means an inactive call.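 Rule for the calls: active = mean replicate inhibition at least 60% with every replicate also reaching 60%; inconclusive = only one of the two criteria is met; inactive = mean below 60% and not all replicates reaching 60%.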

The nature of this experiment: inhibitors of PAX8-driven TPO luciferase reporter, primary screen, RMG-I cells, single concentration (AID 652154).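 Note: luciferase light reporting Pax8 driven TPO promoter activity; plate controls were median of neutral control wells for no effect and mitoxantrone controls for full effect.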 The settings on record: SteadyGlo, 24 h, at 12.6 µM, active compounds read high.
With `CC(C)NC(=O)N[C@@H]1CC[C@H](CCn2cc(-c3ccccc3)nn2)O[C@H]1CO`, the inhibition is -6.01%.
The same measure for `CNC(=O)C1CCN(S(=O)(=O)c2c(C)noc2/C=C/c2cccc(C)c2)CC1`: -0.657%; for `CN(C)CC#Cc1ccc([C@H]2[C@@H](CO)N(C(=O)C3CCC3)[C@H]2C#N)cc1`: 3.44%.
Next, `C[C@@H]1CN([C@H](C)CO)C(=O)c2cc(NC(=O)Nc3ccccc3)ccc2O[C@@H](C)CCCCO[C@@H]1CN(C)Cc1ccncc1`: 6.95%; `Cc1ccccc1-c1ccc([C@@H]2[C@@H](CO)N3CCCCN(C(=O)Nc4cccc(F)c4)C[C@H]23)cc1`: 10.4%; `COc1ccc(S(=O)(=O)N(C)C[C@H]2OCCCC[C@@H](C)Oc3ccc(NS(=O)(=O)c4ccc(C)cc4)cc3C(=O)N([C@@H](C)CO)C[C@@H]2C)cc1`: 36.3%.
The same measure for `C[C@@H]1CN([C@H](C)CO)C(=O)c2cccc(NC(=O)c3nc4ccccc4s3)c2O[C@H]1CN(C)S(=O)(=O)c1ccc(Cl)cc1`: 66.2% (active); for `COc1ccc(Cl)cc1C(=O)NNC(=O)c1nc2nc(C)cc(C)n2n1`: -17.5%; for `CC=Cc1ccc2n(c1=O)C[C@@H]1[C@@H](CO)[C@H](C(=O)NCC(F)(F)F)N(CCc3ccccc3)[C@H]21` (mixture of isomers): 5.7%.
`C[C@@H]1CN([C@@H](C)CO)C(=O)Cc2cc(NC(=O)Nc3ccc(C(F)(F)F)cc3)ccc2O[C@H]1CN(C)Cc1ccc(C(=O)O)cc1`: the inhibition was -5.6%.
With `Cc1cccc(NC(=O)c2ccc([N+](=O)[O-])o2)c1`, the inhibition was 86.2% (active).
The same measure for `O=C(NCc1ccncc1)c1ccc(NS(=O)(=O)c2cccc([N+](=O)[O-])c2)cc1`: -1.39%; for `Cc1ccc(S(=O)(=O)N(C)C[C@@H]2OCCCC[C@@H](C)Oc3ccc(NS(=O)(=O)c4ccccc4)cc3C(=O)N([C@H](C)CO)C[C@@H]2C)cc1`: -6.72%.
Next, `COCC#Cc1ccc([C@H]2[C@H]3CN(Cc4ccncc4)CCCCN3[C@H]2CO)cc1`: 12.1%; `CO[C@H]1CN(C)C(=O)c2ccc(NS(=O)(=O)c3cn(C)cn3)cc2OC[C@@H](C)N(CC2CC2)C[C@H]1C`: -11.1%.
Next, `COc1cccc(CNC(=O)c2nnn(CC(=O)Nc3cc(C)ccc3C)c2N)c1`: 5.68%.
For the molecule `CN(C)CCNC(=O)c1cccc(-c2cnc3c(NC=O)cc(-c4cccc(C(F)(F)F)c4)cn23)c1`, the inhibition is 109% (active).
Take `O=C(NNc1ccccc1Cl)C(O)(c1cccc(C(F)(F)F)c1)c1cccc(C(F)(F)F)c1`: the inhibition is 66.8% (active).
The same measure for `COc1ccc(/C(N)=N/OC(=O)Cc2ccccc2)cc1`: -143%; for `CNC[C@H]1OCCCC[C@@H](C)Oc2ccc(NC(=O)c3ccncc3)cc2C(=O)N([C@H](C)CO)C[C@H]1C`: -8.2%.
Take `CCCNC(=O)N1C[C@@H](C)[C@@H](OC)CN(C)C(=O)c2ccc(NC(=O)CCC)cc2OC[C@H]1C`: the inhibition is 1.97%.
Next, `O=C(C[C@@H]1C[C@@H]2c3cc(NS(=O)(=O)c4ccc(F)cc4)ccc3O[C@@H]2[C@H](CO)O1)N1CCCCC1`: 9.01%; `COCC(=O)Nc1ccc2c(c1)C(=O)N(C)C[C@@H](OC)[C@H](C)CN(C(=O)c1cccnc1)[C@H](C)CO2`: -16.5%.
Regarding `C[C@H](NC(=O)C[C@H]1CC[C@H]2[C@@H](COC[C@H](O)CN2C(=O)Nc2cc(Cl)cc(Cl)c2)O1)c1ccccc1`, the inhibition was 3.71%.
In the case of `O=C(N[C@@H]1CC[C@@H](CCNS(=O)(=O)c2ccccc2Cl)O[C@@H]1CO)c1ccccc1`, the inhibition is -1.25%.
Next, `CC(=O)N1[C@@H](CO)[C@@H]2c3ccccc3N(S(=O)(=O)c3ccccc3)C[C@@H]21`: 7.26%; `CCCNC(=O)Nc1ccc2c(c1)C(=O)N(C)[C@H]1CC[C@H](CC(=O)NC3CCC3)O[C@H]1CO2`: -6.66%.
Take `C[C@@H]1CN([C@H](C)CO)S(=O)(=O)c2ccc(/C=C/c3ccccc3)cc2O[C@@H]1CN(C)Cc1ccccc1`: the inhibition is 31%.
The same measure for `O=C(C1CCCC1)N1CCCCN2[C@@H](CO)[C@H](c3ccc(-c4cccc(F)c4)cc3)[C@@H]2C1`: 6.9%; for `C[C@@H]1CCCCO[C@@H](CN(C)Cc2ccc(C(F)(F)F)cc2)[C@H](C)CN([C@H](C)CO)C(=O)c2cc(NS(=O)(=O)c3ccc(F)cc3)ccc2O1`: 104% (active).
In the case of `Cc1cc(C)cc(N(CC(=O)NCCSCc2ccco2)S(C)(=O)=O)c1`, the inhibition was 3.24%.
Next, `COc1ccc(NC(=O)Nc2ccc3c(c2)[C@@H]2C[C@H](CC(=O)N[C@@H](C)c4ccccc4)O[C@@H](CO)[C@@H]2O3)cc1`: -20.1%; `O=C(C[C@@H]1CC[C@H]2[C@@H](COC[C@@H](O)CN2C(=O)c2ccc3c(c2)OCO3)O1)NC1CCCC1`: -8.12%; `NC1=CC(=O)C(=O)c2cccnc21`: 117% (active).
Next, `CCCNC(=O)N1[C@H](CNC(C)=O)[C@@H](c2ccc(C3=CCCC3)cc2)[C@@H]1CO`: -5.47%; `CN1C[C@@H]2[C@H](c3ccccc31)[C@H](CO)N2C(=O)Nc1ccc(F)cc1`: -2.1%.
The same measure for `CC1(C)CC(=O)C=C(N2CCOCC2)C1`: 7.18%; for `COc1ccc(S(=O)(=O)N2CCCCN3[C@@H](CO)[C@@H](c4ccc(C#CCC(C)C)cc4)[C@@H]3C2)cc1`: 46.7%; for `CC(C)NC(=O)N1[C@H](CO)[C@@H]2c3ccccc3N(C(=O)c3ccccc3F)C[C@@H]21`: -9.8%.
As for `C[C@H](CO)N1C[C@H](C)[C@@H](CN(C)S(=O)(=O)c2cccc(F)c2)OCc2ccccc2-c2c(n(C)c3ccccc23)C1=O`, the inhibition was 83.4% (active).
Next, `C[C@@H]1CN([C@H](C)CO)C(=O)c2cc(NS(=O)(=O)c3cccs3)ccc2O[C@@H](C)CCCCO[C@H]1CN(C)Cc1ccc(C(F)(F)F)cc1`: 96.8% (active); `COc1ccccc1NC(=O)N1CCCCN2[C@@H](CO)[C@@H](c3ccc(C#Cc4ccccc4)cc3)[C@@H]2C1`: 109% (active).
The same measure for `O=C(C[C@H]1C=C[C@H](NC(=O)CC2CC2)[C@H](CO)O1)NCc1ccc(Cl)cc1`: 0.511%.
In the case of `CCS(=O)(=O)N1[C@H](C#N)[C@H](c2ccc(-c3cccc(F)c3)cc2)[C@@H]1CO`, the inhibition was -12.2%.
The same measure for `COc1ccccc1NC(=O)N1CCCCN2[C@H](C1)[C@H](c1ccc(-c3ccccc3)cc1)[C@@H]2CO`: -14.1%.
Next, `O=C(C[C@H]1C[C@@H]2c3cc(NC(=O)c4cccnc4)ccc3O[C@@H]2[C@H](CO)O1)NCc1ccccn1`: -7.94%; `C[C@@H]1CN([C@H](C)CO)S(=O)(=O)c2ccc(C#CC3CCCC3)cc2O[C@@H]1CN(C)C(=O)Cc1ccncc1`: 90.6% (active); `CN(CC1CCCO1)S(=O)(=O)c1ccc(C(=O)Nc2ccc([N+](=O)[O-])cc2)cc1` (configuration not stated): -4.55%.
On to `Cc1ccc(S(=O)(=O)Nc2ccc3c(c2)C(=O)N([C@H](C)CO)C[C@@H](C)[C@H](CN(C)S(=O)(=O)c2ccc(C)cc2)OCCCC[C@@H](C)O3)cc1`, for which the inhibition was 71.3% (active).
The same measure for `OC[C@@H]1[C@@H](c2ccc(-c3ccccc3F)cc2)[C@@H]2CN(Cc3cncnc3)CCCCN12`: 4.63%.
Turning to `C[C@H](NC(=O)C[C@@H]1CC[C@@H]2[C@H](COC[C@@H](O)CN2C(=O)Nc2cc(Cl)cc(Cl)c2)O1)c1ccccc1`, the inhibition was 49.2%.
For the molecule `C[C@@H]1CN([C@H](C)CO)C(=O)c2cccc(NC(=O)c3ccncc3)c2O[C@@H]1CN(C)C`, the inhibition was -8.91%.
The same measure for `O=C(Nc1ccccc1)N1CCCCN2[C@H](CO)[C@@H](c3ccc(C#Cc4ccccn4)cc3)[C@H]2C1`: 10.2%.
Next, `C[C@@H]1CN([C@H](C)CO)C(=O)c2cccc(NS(=O)(=O)c3ccc(F)cc3)c2O[C@H]1CN(C)Cc1ccc(Oc2ccccc2)cc1`: 16.4%; `CN1CCN(C(=O)Cn2c(C(F)(F)F)nc3ccccc32)CC1`: 1.81%; `O=c1ccn([C@@H]2O[C@H](CNS(=O)(=O)c3cc4ccccc4s3)[C@@H](O)[C@H]2O)c(=O)[nH]1`: 78.9% (active).
For the molecule `O=C(C[C@@H]1C[C@@H]2c3cc(NS(=O)(=O)c4ccccc4)ccc3O[C@@H]2[C@@H](CO)O1)NC1CCCCC1`, the inhibition was 15.4%.
